Results: ChEMBL document CHEMBL1961873, “Compounds: GSK PKIS; Assays: Nanosyn kinase panel” (2012)

Key:
[1] = biological target: Glycogen synthase kinase-3 alpha (Homo sapiens) (UniProt P49840); conditions: at 0.1 µM
[2] = biological target: Glycogen synthase kinase-3 alpha (Homo sapiens) (UniProt P49840); conditions: at 1 µM
[3] = biological target: Glycogen synthase kinase-3 beta (Homo sapiens) (UniProt P49841); conditions: at 0.1 µM
[4] = biological target: Glycogen synthase kinase-3 beta (Homo sapiens) (UniProt P49841); conditions: at 1 µM
[5] = biological target: Homeodomain-interacting protein kinase 1 (Homo sapiens) (UniProt Q86Z02); conditions: at 0.1 µM
[6] = biological target: Homeodomain-interacting protein kinase 1 (Homo sapiens) (UniProt Q86Z02); conditions: at 1 µM
[7] = biological target: Homeodomain-interacting protein kinase 4 (Homo sapiens) (UniProt Q8NE63); conditions: at 0.1 µM
[8] = biological target: Homeodomain-interacting protein kinase 4 (Homo sapiens) (UniProt Q8NE63); conditions: at 1 µM
[9] = biological target: Mitogen-activated protein kinase 9 (Homo sapiens) (UniProt P45984); conditions: at 0.1 µM
[10] = biological target: Mitogen-activated protein kinase 9 (Homo sapiens) (UniProt P45984); conditions: at 1 µM
[11] = biological target: Mitogen-activated protein kinase 1 (Homo sapiens) (UniProt P28482); conditions: at 0.1 µM
[12] = biological target: Mitogen-activated protein kinase 1 (Homo sapiens) (UniProt P28482); conditions: at 1 µM
[13] = biological target: Mitogen-activated protein kinase 3 (Homo sapiens) (UniProt P27361); conditions: at 0.1 µM
[14] = biological target: Mitogen-activated protein kinase 3 (Homo sapiens) (UniProt P27361); conditions: at 1 µM
[15] = biological target: SRSF protein kinase 3 (Homo sapiens) (UniProt Q9UPE1); conditions: at 0.1 µM
[16] = biological target: SRSF protein kinase 3 (Homo sapiens) (UniProt Q9UPE1); conditions: at 1 µM
[17] = biological target: Mitogen-activated protein kinase 14 (Homo sapiens) (UniProt Q16539); conditions: at 0.1 µM
[18] = biological target: Mitogen-activated protein kinase 14 (Homo sapiens) (UniProt Q16539); conditions: at 1 µM
[19] = biological target: Mitogen-activated protein kinase 11 (Homo sapiens) (UniProt Q15759); conditions: at 0.1 µM
[20] = biological target: Mitogen-activated protein kinase 11 (Homo sapiens) (UniProt Q15759); conditions: at 1 µM
[21] = biological target: Mitogen-activated protein kinase 13 (Homo sapiens) (UniProt O15264); conditions: at 0.1 µM
[22] = biological target: Mitogen-activated protein kinase 13 (Homo sapiens) (UniProt O15264); conditions: at 1 µM
[23] = biological target: Mitogen-activated protein kinase 12 (Homo sapiens) (UniProt P53778); conditions: at 0.1 µM
[24] = biological target: Mitogen-activated protein kinase 12 (Homo sapiens) (UniProt P53778); conditions: at 1 µM
[25] = biological target: SRSF protein kinase 1 (Homo sapiens) (UniProt Q96SB4); conditions: at 0.1 µM
[26] = biological target: SRSF protein kinase 1 (Homo sapiens) (UniProt Q96SB4); conditions: at 1 µM
[27] = biological target: Phosphatidylinositol 4,5-bisphosphate 3-kinase catalytic subunit alpha isoform (Homo sapiens) (UniProt P42336); conditions: at 0.1 µM
[28] = biological target: Phosphatidylinositol 4,5-bisphosphate 3-kinase catalytic subunit alpha isoform (Homo sapiens) (UniProt P42336); conditions: at 1 µM
[29] = biological target: Phosphatidylinositol 4,5-bisphosphate 3-kinase catalytic subunit delta isoform (Homo sapiens) (UniProt O00329); conditions: at 0.1 µM
[30] = biological target: Phosphatidylinositol 4,5-bisphosphate 3-kinase catalytic subunit delta isoform (Homo sapiens) (UniProt O00329); conditions: at 1 µM
[31] = biological target: Phosphatidylinositol 4-kinase beta (Homo sapiens) (UniProt Q9UBF8); conditions: at 0.1 µM
[32] = biological target: Phosphatidylinositol 4-kinase beta (Homo sapiens) (UniProt Q9UBF8); conditions: at 1 µM
[33] = biological target: Sphingosine kinase 1 (Homo sapiens) (UniProt Q9NYA1); conditions: at 0.1 µM
[34] = biological target: Sphingosine kinase 1 (Homo sapiens) (UniProt Q9NYA1); conditions: at 1 µM
[35] = biological target: Sphingosine kinase 2 (Homo sapiens) (UniProt Q9NRA0); conditions: at 0.1 µM
[36] = biological target: Sphingosine kinase 2 (Homo sapiens) (UniProt Q9NRA0); conditions: at 1 µM
[37] = biological target: Casein kinase II subunit alpha (Homo sapiens) (UniProt P68400); conditions: at 0.1 µM
[38] = biological target: Casein kinase II subunit alpha (Homo sapiens) (UniProt P68400); conditions: at 1 µM
[39] = biological target: Inhibitor of nuclear factor kappa-B kinase subunit alpha (Homo sapiens) (UniProt O15111); conditions: at 0.1 µM
[40] = biological target: Inhibitor of nuclear factor kappa-B kinase subunit alpha (Homo sapiens) (UniProt O15111); conditions: at 1 µM
[41] = biological target: Inhibitor of nuclear factor kappa-B kinase subunit beta (Homo sapiens) (UniProt O14920); conditions: at 0.1 µM
[42] = biological target: Inhibitor of nuclear factor kappa-B kinase subunit beta (Homo sapiens) (UniProt O14920); conditions: at 1 µM
[43] = biological target: Inhibitor of nuclear factor kappa-B kinase subunit epsilon (Homo sapiens) (UniProt Q14164); conditions: at 0.1 µM
[44] = biological target: Inhibitor of nuclear factor kappa-B kinase subunit epsilon (Homo sapiens) (UniProt Q14164); conditions: at 1 µM
[45] = biological target: Serine/threonine-protein kinase Nek1 (Homo sapiens) (UniProt Q96PY6); conditions: at 0.1 µM
[46] = biological target: Serine/threonine-protein kinase Nek1 (Homo sapiens) (UniProt Q96PY6); conditions: at 1 µM
[47] = biological target: Serine/threonine-protein kinase Nek2 (Homo sapiens) (UniProt P51955); conditions: at 0.1 µM
[48] = biological target: Serine/threonine-protein kinase Nek2 (Homo sapiens) (UniProt P51955); conditions: at 1 µM
[49] = biological target: Serine/threonine-protein kinase Nek6 (Homo sapiens) (UniProt Q9HC98); conditions: at 0.1 µM
[50] = biological target: Serine/threonine-protein kinase Nek6 (Homo sapiens) (UniProt Q9HC98); conditions: at 1 µM
[51] = biological target: Serine/threonine-protein kinase Nek7 (Homo sapiens) (UniProt Q8TDX7); conditions: at 0.1 µM
[52] = biological target: Serine/threonine-protein kinase Nek7 (Homo sapiens) (UniProt Q8TDX7); conditions: at 1 µM
[53] = biological target: Serine/threonine-protein kinase Nek9 (Homo sapiens) (UniProt Q8TD19); conditions: at 0.1 µM
[54] = biological target: Serine/threonine-protein kinase Nek9 (Homo sapiens) (UniProt Q8TD19); conditions: at 1 µM
[55] = biological target: Serine/threonine-protein kinase PLK1 (Homo sapiens) (UniProt P53350); conditions: at 0.1 µM
[56] = biological target: Serine/threonine-protein kinase PLK1 (Homo sapiens) (UniProt P53350); conditions: at 1 µM

SRSF protein kinase 3 (Homo sapiens), sequence (Q9UPE1 whole entry): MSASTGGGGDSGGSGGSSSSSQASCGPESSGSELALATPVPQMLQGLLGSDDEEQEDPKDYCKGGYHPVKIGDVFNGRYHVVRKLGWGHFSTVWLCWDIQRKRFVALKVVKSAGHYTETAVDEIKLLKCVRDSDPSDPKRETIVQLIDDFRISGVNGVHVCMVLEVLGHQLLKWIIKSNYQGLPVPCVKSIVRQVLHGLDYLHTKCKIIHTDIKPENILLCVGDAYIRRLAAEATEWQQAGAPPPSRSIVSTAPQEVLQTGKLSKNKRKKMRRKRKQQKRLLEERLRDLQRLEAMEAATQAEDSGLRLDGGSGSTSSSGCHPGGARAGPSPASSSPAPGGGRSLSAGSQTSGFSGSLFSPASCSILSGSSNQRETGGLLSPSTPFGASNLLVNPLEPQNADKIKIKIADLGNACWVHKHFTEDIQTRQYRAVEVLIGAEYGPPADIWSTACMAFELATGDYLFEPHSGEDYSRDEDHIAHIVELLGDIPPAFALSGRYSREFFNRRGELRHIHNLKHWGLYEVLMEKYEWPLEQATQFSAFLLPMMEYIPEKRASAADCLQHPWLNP
Glycogen synthase kinase-3 alpha (Homo sapiens), sequence (P49840 2-483 limits assumed): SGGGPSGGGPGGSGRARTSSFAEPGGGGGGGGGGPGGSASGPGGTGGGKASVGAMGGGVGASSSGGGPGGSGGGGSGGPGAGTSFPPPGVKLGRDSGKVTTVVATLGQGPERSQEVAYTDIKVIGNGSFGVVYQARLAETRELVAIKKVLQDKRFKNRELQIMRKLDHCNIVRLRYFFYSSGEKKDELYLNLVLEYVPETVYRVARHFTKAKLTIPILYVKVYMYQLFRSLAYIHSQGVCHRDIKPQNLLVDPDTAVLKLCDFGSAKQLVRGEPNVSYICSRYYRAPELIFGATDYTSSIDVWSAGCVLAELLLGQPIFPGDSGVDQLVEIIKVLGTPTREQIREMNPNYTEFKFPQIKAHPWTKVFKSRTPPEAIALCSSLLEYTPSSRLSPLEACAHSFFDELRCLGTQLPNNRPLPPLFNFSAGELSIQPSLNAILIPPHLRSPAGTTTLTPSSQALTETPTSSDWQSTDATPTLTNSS
Serine/threonine-protein kinase Nek6 (Homo sapiens), sequence (Q9HC98 whole entry): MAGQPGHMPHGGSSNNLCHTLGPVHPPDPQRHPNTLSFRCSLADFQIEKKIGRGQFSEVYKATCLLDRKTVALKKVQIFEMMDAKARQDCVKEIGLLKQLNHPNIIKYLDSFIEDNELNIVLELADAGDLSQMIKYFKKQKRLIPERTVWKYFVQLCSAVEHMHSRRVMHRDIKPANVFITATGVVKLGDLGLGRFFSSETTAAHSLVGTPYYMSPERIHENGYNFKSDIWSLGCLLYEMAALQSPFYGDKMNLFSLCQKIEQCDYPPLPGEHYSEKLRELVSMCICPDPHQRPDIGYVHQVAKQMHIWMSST
Mitogen-activated protein kinase 9 (Homo sapiens), sequence (P45984 whole entry, looked up): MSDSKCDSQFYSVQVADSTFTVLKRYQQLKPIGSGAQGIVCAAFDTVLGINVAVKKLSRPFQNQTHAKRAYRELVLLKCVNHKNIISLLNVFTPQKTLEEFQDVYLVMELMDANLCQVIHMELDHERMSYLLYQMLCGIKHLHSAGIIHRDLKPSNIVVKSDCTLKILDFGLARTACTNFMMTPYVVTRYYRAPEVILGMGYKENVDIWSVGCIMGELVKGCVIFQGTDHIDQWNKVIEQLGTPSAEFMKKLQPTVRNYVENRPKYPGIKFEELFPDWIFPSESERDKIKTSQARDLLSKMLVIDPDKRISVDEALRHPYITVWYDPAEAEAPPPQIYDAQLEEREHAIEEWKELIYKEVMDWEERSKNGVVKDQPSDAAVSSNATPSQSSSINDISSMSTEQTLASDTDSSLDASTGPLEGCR
Sphingosine kinase 2 (Homo sapiens), sequence (Q9NRA0 whole entry): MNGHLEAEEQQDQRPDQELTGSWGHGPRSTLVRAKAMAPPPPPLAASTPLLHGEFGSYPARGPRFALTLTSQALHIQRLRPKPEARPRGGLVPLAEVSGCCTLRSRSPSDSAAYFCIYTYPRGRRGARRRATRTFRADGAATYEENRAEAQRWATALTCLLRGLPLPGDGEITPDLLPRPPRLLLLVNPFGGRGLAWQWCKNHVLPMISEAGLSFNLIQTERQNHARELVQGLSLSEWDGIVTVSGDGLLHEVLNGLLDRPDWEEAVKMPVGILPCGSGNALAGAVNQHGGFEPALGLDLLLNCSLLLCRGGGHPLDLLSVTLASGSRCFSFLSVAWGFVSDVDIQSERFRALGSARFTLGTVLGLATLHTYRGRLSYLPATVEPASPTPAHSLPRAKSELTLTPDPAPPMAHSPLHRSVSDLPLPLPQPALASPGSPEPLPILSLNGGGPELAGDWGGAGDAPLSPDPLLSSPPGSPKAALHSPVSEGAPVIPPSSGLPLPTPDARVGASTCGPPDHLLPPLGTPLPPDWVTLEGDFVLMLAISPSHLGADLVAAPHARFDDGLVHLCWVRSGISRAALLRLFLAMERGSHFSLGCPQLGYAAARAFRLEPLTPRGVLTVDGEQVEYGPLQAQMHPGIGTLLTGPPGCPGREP
Mitogen-activated protein kinase 1 (Homo sapiens), sequence (P28482 whole entry): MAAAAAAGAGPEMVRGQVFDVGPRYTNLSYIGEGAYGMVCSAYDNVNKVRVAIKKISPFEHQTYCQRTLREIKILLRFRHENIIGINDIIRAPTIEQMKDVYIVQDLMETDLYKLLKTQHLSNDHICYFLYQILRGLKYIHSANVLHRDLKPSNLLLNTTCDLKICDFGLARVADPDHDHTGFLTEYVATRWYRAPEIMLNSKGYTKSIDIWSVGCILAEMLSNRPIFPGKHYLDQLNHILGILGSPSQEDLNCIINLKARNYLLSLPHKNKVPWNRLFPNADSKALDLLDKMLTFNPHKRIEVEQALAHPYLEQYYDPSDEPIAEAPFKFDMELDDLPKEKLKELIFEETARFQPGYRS
Homeodomain-interacting protein kinase 1 (Homo sapiens), sequence (Q86Z02 whole entry, looked up): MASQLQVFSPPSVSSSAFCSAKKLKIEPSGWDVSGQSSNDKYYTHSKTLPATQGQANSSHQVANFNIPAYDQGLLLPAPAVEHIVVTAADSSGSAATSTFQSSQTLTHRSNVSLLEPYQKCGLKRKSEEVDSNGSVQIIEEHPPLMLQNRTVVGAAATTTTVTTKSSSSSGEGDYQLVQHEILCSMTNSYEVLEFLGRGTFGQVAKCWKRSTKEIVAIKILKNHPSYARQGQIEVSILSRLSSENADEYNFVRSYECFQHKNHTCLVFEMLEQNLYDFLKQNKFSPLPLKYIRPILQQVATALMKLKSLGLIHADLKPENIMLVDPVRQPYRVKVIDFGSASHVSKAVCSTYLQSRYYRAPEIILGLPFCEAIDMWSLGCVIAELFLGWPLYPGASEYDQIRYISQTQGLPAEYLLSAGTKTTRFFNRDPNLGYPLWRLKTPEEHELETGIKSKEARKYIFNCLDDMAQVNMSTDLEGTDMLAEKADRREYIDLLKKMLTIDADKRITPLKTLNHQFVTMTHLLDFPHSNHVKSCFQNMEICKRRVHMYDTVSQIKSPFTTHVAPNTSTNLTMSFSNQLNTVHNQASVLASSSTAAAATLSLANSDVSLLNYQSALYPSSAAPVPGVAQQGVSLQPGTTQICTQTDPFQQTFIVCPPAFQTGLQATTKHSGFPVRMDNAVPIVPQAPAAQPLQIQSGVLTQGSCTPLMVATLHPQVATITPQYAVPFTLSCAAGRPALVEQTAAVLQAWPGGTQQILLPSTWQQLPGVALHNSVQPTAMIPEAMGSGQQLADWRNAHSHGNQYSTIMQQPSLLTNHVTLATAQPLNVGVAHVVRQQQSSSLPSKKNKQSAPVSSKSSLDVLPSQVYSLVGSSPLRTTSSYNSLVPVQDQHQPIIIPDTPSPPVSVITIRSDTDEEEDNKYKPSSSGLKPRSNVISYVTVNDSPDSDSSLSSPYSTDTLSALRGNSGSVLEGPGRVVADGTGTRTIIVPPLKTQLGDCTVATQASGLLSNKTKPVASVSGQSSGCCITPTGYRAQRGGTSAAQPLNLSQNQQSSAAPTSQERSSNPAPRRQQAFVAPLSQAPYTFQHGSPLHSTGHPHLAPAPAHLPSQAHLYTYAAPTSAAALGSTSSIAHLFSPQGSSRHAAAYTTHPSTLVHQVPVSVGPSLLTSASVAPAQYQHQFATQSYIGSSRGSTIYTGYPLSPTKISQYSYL
Mitogen-activated protein kinase 14 (Homo sapiens), sequence (Q16539 whole entry): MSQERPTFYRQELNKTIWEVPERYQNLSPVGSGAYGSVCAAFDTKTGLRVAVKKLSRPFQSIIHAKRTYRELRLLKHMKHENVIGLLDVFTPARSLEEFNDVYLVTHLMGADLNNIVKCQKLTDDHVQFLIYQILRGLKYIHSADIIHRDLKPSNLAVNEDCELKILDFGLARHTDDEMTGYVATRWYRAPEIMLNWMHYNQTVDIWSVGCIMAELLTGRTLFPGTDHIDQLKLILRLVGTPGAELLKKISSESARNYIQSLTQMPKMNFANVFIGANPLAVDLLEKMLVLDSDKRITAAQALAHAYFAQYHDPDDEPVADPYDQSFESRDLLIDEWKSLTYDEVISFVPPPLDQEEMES
Mitogen-activated protein kinase 12 (Homo sapiens), sequence (P53778 whole entry): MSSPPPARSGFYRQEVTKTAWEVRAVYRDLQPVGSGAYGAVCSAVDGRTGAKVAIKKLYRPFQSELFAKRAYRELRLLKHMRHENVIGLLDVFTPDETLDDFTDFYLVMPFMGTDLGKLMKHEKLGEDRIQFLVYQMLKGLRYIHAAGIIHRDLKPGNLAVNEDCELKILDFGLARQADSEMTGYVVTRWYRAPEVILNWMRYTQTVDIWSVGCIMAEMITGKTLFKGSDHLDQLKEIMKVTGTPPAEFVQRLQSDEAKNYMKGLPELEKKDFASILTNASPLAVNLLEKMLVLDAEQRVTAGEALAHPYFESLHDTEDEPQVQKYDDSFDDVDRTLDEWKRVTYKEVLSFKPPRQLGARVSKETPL

CNC(=O)Oc1cc(C)c(/C=C/c2cncc(C(=O)NC)c2)c(C)c1
inhibition [1]: 1.71% | inhibition [2]: 5.29% | inhibition [3]: 1.23% | inhibition [4]: 4.75% | inhibition [5]: -0.37% | inhibition [6]: 1.2% | inhibition [7]: 0.96% | inhibition [8]: 3.81% | inhibition [9]: 3.14% | inhibition [10]: 2.28% | inhibition [11]: 1.83% | inhibition [12]: 2.04% | inhibition [13]: 3.1% | inhibition [14]: 2.72% | inhibition [15]: 1.79% | inhibition [16]: 1.43% | inhibition [17]: 3.47% | inhibition [18]: 3.16% | inhibition [19]: 1.39% | inhibition [20]: 2.35% | inhibition [21]: 0.06% | inhibition [22]: 2.61% | inhibition [23]: 0.49% | inhibition [24]: 1.7% | inhibition [25]: -1.34% | inhibition [26]: -4.31% | inhibition [27]: 2.83% | inhibition [28]: 2.08% | inhibition [29]: 1.65% | inhibition [30]: 0.21% | inhibition [31]: 5.69% | inhibition [32]: 3.41% | inhibition [33]: 2.31% | inhibition [34]: 0.63% | inhibition [35]: 0.57% | inhibition [36]: 19.7% | inhibition [37]: 1.53% | inhibition [38]: 0.66% | inhibition [39]: 0.51% | inhibition [40]: -0.7% | inhibition [41]: 3.06% | inhibition [42]: 1.89% | inhibition [43]: 2.27% | inhibition [44]: 0.9% | inhibition [45]: 2.1% | inhibition [46]: 1.49% | inhibition [47]: 2.52% | inhibition [48]: 4.05% | inhibition [49]: -0.26% | inhibition [50]: 1.16% | inhibition [51]: 2.46% | inhibition [52]: 2.99% | inhibition [53]: 6.95% | inhibition [54]: 4.01% | inhibition [55]: 3.92% | inhibition [56]: 2.75%
